# Results from PMC4336329 (PLoS ONE, 2015).
# About 2,200 (0.71%) of roughly 310,000 compounds showed an effect of 50% or more. The effect is printed as a negative number. This is one part of a sample in which strong results are shown more often than they occur.
# Target: human ether-à-go-go-related gene (hERG) potassium channel (human, UniProt Q12809)
# Test: primary screen, population patch clamp on CHO cells stably expressing hERG; higher = less effect of the substance
# human ether-à-go-go-related gene (hERG) potassium channel, sequence (Q12809 whole entry, looked up): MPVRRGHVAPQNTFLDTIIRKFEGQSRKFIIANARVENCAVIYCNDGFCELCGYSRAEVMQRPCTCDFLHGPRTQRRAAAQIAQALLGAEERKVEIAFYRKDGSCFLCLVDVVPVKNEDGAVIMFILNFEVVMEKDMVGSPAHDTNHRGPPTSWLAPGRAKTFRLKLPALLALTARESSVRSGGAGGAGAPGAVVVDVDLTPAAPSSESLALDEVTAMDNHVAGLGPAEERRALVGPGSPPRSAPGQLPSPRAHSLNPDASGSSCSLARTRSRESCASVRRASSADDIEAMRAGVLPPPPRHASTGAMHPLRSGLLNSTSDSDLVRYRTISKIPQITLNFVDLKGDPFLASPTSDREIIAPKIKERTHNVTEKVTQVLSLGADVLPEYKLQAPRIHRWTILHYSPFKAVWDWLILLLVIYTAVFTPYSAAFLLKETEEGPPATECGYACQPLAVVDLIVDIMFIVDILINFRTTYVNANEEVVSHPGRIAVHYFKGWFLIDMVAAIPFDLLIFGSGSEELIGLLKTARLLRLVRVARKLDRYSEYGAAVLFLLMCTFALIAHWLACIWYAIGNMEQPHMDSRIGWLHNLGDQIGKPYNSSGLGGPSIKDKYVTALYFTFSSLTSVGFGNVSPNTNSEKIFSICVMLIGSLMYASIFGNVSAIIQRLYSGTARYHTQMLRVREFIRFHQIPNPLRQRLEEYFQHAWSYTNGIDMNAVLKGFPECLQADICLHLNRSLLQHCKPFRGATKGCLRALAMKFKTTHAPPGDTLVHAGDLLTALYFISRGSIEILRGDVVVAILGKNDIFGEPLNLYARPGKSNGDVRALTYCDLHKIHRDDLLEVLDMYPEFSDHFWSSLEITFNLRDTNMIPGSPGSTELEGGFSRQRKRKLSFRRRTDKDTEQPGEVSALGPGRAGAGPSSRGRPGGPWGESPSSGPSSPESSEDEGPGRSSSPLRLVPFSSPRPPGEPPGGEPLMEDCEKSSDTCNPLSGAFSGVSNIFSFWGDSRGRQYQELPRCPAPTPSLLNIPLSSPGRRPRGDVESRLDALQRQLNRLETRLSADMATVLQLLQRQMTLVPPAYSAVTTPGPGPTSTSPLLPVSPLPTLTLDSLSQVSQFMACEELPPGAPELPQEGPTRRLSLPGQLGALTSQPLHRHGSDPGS
row,SMILES,"hERG current change (%, negative = inhibition) at 1uM"
1,CCN(CC(=O)NCc1ccc(F)cc1)C(=O)Cc1ccc(OC)cc1,-37.8%
2,CCc1ccccc1NC(=O)CN1CCN(CC(=O)Nc2ccc(-c3ccccc3)cc2)CC1,-7.45%
3,CCCCN1C(=N)C(CC)(CC)C(=O)NC1=O.Cl,27.4%
4,CCOC(=O)c1cc2c(=O)n3cccc(C)c3nc2n(CCOC)c1=NC(C)=O,8.92%
5,CCOC(=O)N1CCN(CC(=O)Nc2ccc(OC)cc2)CC1,9.1%
6,Cc1ccc2[nH]c3c(=O)n(CCCN4CCN(C)CC4)cnc3c2c1,-12.6%
7,CCOc1ccccc1C(=O)NC1CCN(CC(=O)Nc2cc(OC)ccc2OC)CC1,-25.6%
8,Cc1cc(C)n(CCN(C)C(=O)C2CCC(=O)N(CCN3CCOCC3)C2)n1 (stereo not drawn),16.1%
9,O=C(Cn1nc(-c2ccccc2)c2ccccc2c1=O)Nc1ccc2c(c1)nc1n2CCOC1,13.3%
10,CC(C)S(=O)(=O)N1CCN(c2ccnc3cc(Cl)ccc23)CC1,-55.2%
11,CCN(CC)CCN(C(=O)c1ccc2c(c1)OCCO2)c1nc2cc3c(cc2s1)OCO3.Cl,-18.3%
12,CCOc1ccc(C(=O)C2CCN(C(=O)c3ccc([N+](=O)[O-])cc3)CC2)cc1,-81.1%
13,Cn1c(Cn2nnc3ccccc32)nnc1SCC(=O)Nc1nccs1,10.6%
14,Cc1ccc(OCCCCN2CCC(C)CC2)cc1.O=C(O)C(=O)O,-0.565%
15,CN(C(=O)c1ccc(OC2CCN(S(=O)(=O)N(C)C)CC2)cc1)C1CCCCC1,-1.59%
16,Fc1ccc(CSc2ccc3nnc(-c4cccnc4)n3n2)cc1,-31.8%
17,O=C(Nc1ccc(N2CCN(C(=O)c3cccs3)CC2)cc1)c1ccc(Br)o1,-52.7%
18,CC(C)C(=O)N1CCN(c2ccccc2NC(=O)Cc2ccc(Cl)cc2)CC1,-38.9%
19,COc1cccc(NC(=O)NCCN2CCCCC2)c1,4.59%
20,Cc1ccc(-n2cccn2)c(CN2CCCC(C(=O)c3ccc4c(c3)OCO4)C2)c1 (stereo not drawn),-83.5%
21,COc1cccc(C(=O)C2CCCN(Cc3cccc(C)n3)C2)c1 (stereo not drawn),-30.1%
22,O=C(CCn1c(=O)[nH]c2ccccc2c1=O)N1CCN(c2ccc(Cl)cc2)CC1,-4.13%
23,CC(C)c1cc(C(=O)N2CCCC(N3CCN(c4ccccc4F)CC3)C2)nc(N)n1 (stereo not drawn),10.1%
24,CN1CCN(S(=O)(=O)c2ccc(N3CCN(C(c4ccccc4)c4ccccc4)CC3)nc2)CC1,18.9%

row,SMILES,"hERG current change (%, negative = inhibition) at 1uM"
1,O=C(CSc1nnc(-c2cccnc2)n1CCN1CCCCC1)Nc1cccc(Cl)c1,-80.3%
2,COc1ccc(CCNC(=O)/C(=C/c2cccnc2)NC(=O)c2ccccc2)cc1,3.27%
3,COc1cccc(C(=O)NCCCNC(=O)c2cccc(OC)c2)c1,12.4%
4,COc1ccc(OCC(O)CNCCNc2nccc(C(F)(F)F)n2)cc1 (stereo not drawn),-6.87%
5,COc1cc(OC)cc(C(=O)OCC(=O)N(C)c2ccccc2)c1,9.32%
6,COC(=O)c1cc(NC(=O)CN2CCC(C(N)=O)(N3CCCCC3)CC2)cc(C(=O)OC)c1,5.65%
7,Cc1ccc(NC(=O)CCN2CCOCC2)cc1C,11.1%
8,C/C(=N\O)C(=O)NCCN(C)C,13.6%
9,Cc1ccccc1N=C/C=C1\N(C)c2ccccc2C1(C)C,-51.2%
10,COc1ccc(C)cc1N/C(N)=N/c1nc(C)cc(C)n1,-64.7%
11,O=C(CSc1nnc(-c2cccnc2)n1-c1ccccc1)Nc1ccccc1,-44.9%
12,CCCCC(c1nnnn1C1CCCC1)N1CCN(C2CCCC2)CC1.Cl (stereo not drawn),-82%
13,Cc1nc(OCc2c(C)noc2C)c2ccccc2n1,13.1%
14,C=CCN1C(=O)C(CC(=O)NCC)SC1=Nc1ccccc1CC (stereo not drawn),11.7%
15,CCN(CC)c1ccc(NC(=O)c2cc(OC)cc(OC)c2)c(C)c1,-2.35%
16,CCCCN(CCCC)c1ccc(C(=O)c2ccccc2C(=O)O)c(O)c1,-50.5%
17,OCC1(Cc2ccccc2F)CCCN(CCc2ccccc2)C1 (stereo not drawn),-30.5%
18,CCOC(=O)c1cc(-c2ccccc2)sc1NC(=O)CSc1nnc(N)s1,2.01%
19,O=C(N/N=C/c1cc2c(cc1[N+](=O)[O-])OCO2)c1ccccn1,10.1%
20,O=S(=O)(Nc1cc(S(=O)(=O)N2CCOCC2)ccc1N1CCOCC1)c1ccc2c(c1)OCCO2,28.4%
21,CCOC(=O)c1cccc(N2C(=O)C3C(C2=O)C2C=CC3C23CC3)c1 (stereo not drawn),8.16%
22,CCOc1ccc(NC(=S)NCCCN2CCN(c3ccc(OC)cc3)CC2)cc1,-29.3%
23,O=C1OC(c2ccccc2)c2ccccc21 (stereo not drawn),9.85%
24,Cc1ccccc1CC1CCN(CCCNC(=O)Nc2ccccc2)CC1,-34.1%

row,SMILES,"hERG current change (%, negative = inhibition) at 1uM"
1,Cc1ccc(C(=O)N/C(=C\c2ccccc2)C(=O)NCCCn2ccnc2)cc1,-87%
2,COc1cccc(CC2(CO)CCCN(Cc3ccc(CO)o3)C2)c1 (stereo not drawn),-1.35%
3,O=C(CSc1nn(-c2ccc(F)cc2)c(=S)s1)NCC1CCCO1 (stereo not drawn),-2.14%
4,CCOc1ccc(C(=O)Nc2ccc(S(=O)(=O)N3C[C@@H]4C[C@@H](C3)c3cccc(=O)n3C4)cc2)cc1,-1.43%
5,Cl.OC(COc1ccccc1)CN1C2=NCCCN2c2ccccc21 (stereo not drawn),-54.6%
6,O=C(/C=C/c1ccc([N+](=O)[O-])cc1)NCCN1C(=O)S/C(=C\c2ccc(F)cc2)C1=O,2.19%
7,CCN1CCCC1CN(Cc1cc2ccc(C)cc2[nH]c1=O)C(=S)Nc1ccc(OC)cc1 (stereo not drawn),21.4%
8,COCCCNC(=O)CN(c1cc(Cl)cc(Cl)c1)S(C)(=O)=O,8.12%
9,CCOC(=O)CNC(=O)/C(=C\c1ccc(F)cc1)NC(=O)c1ccccc1,-11.7%
10,COc1ccc(CN2CCC(N3CC(C)OC(C)C3)CC2)c(OC)c1OC.O=C(O)C(=O)O (stereo not drawn),2.62%
11,COc1ccc(C2CC(c3ccccc3)=NN2c2ccc(S(N)(=O)=O)cc2)cc1OC (stereo not drawn),7.52%
12,CC(=O)NCCc1nc(-c2ccc(Cl)cc2)no1,10.3%
13,CCOCCCNc1nc2nc3ccc(C)cn3c(=O)c2cc1C(=O)NCC1CCCO1 (stereo not drawn),-76%
14,O=C1N(Cc2cccc(Cl)c2)C[C@@H]2C[C@@H](c3cccc4cccnc34)N3CCC[C@@]123,-63.8%
15,COc1ccccc1OCCNC(=O)/C=C/c1ccc([N+](=O)[O-])cc1,-9.26%
16,Cc1ccccc1Nc1nc2nonc2nc1N1CCOCC1,6.45%
17,CN(CC1CCCN(CCc2cccc(C(F)(F)F)c2)C1)C(=O)c1ccco1 (stereo not drawn),-38.3%
18,O=C(CSc1nnc(-c2ccccc2Br)o1)Nc1cccc2ccccc12,3.82%
19,CN1CCN(CC(=O)Nc2ccc([N+](=O)[O-])cc2C(=O)c2ccccc2)CC1,-91.5%
20,Cc1cc(NC(=O)Cc2ccccc2C)no1,10.2%
21,CCCN1CCC(=O)N([C@H](COc2ccccc2)CC(C)C)CC1,-48.1%
22,CCOC(=O)c1cnc2c(OC)cccc2c1Oc1ccccc1,11%
23,CN1CCN(NC(=O)CN(C)S(=O)(=O)c2cc(Cl)ccc2Cl)CC1,6.96%
24,CC(C)CN1C2CCCC1CC(NC(=O)c1ccc([N+](=O)[O-])cc1)C2 (stereo not drawn),-70.1%

row,SMILES,"hERG current change (%, negative = inhibition) at 1uM"
1,O=c1ccc(-c2nc3ccccc3n2Cc2ccccc2Cl)c[nH]1,4.18%
2,O=C(Oc1coc(CSc2ncccn2)cc1=O)c1ccc(Br)o1,11.6%
3,CCN(CC)CCCN(C(C)=O)c1nc(-c2cc(OC)ccc2OC)cs1.Cl,-51%
4,CC1=C(C(=O)Nc2cccc(C(=O)NCc3ccc(F)cc3)c2)SCCO1,15.3%
5,Cc1ccc2cc(C#N)c(N3CCN(C(=O)c4cccs4)CC3)nc2c1,-1%
6,COc1ccc(CNC(=S)NC2CCCC2)cc1,9.23%
7,Cl.c1ccc(OCCN2C3=NCCN3c3ccccc32)cc1,-51.5%
8,CCN(Cc1ccccc1)C(=O)CN1C(=S)NC(C)(C)CC1C (stereo not drawn),3.12%
9,Cc1oc(-c2ccccc2F)nc1CN1CCC(C(=O)NC2CC2)CC1,0.032%
10,CCCNc1nc(C)cc(-c2cc(C(=O)NCc3ccccc3)on2)n1,12%
11,COc1ccc(O)c(/C=N/NC(=O)CN2CCS(=O)(=O)CC2)c1,15.5%
12,CCN1CCN(c2c(Cl)cccc2NC(=O)c2ccc(Br)o2)CC1,-59.3%
13,CN1CCCC(C(=O)c2ccc(Cl)cc2)C1 (stereo not drawn),-2.93%
14,Cc1cc(NC(=O)c2ccc(Cl)cc2)n(-c2ccccc2)n1,13.6%
15,CN(C)CCCN(C(=O)c1ccco1)c1nc2c(F)cc(F)cc2s1.Cl,-60.2%
16,O=C(C[n+]1cccc2ccccc21)c1ccc([N+](=O)[O-])cc1.[Br-],-53.8%
17,O=C1NC(=O)C(CCc2ccncc2)(CCc2ccncc2)C(=O)N1Cc1ccc(F)cc1,-78.2%
18,O=C(Nc1ccnn1C1CCN(Cc2ccccc2)CC1)C1CCCC1,-15.9%
19,COc1cc(C(=O)N2CCN(C/C=C/c3ccccc3)CC2)cc(OC)c1C,6.9%
20,CC1CC(C)CN(c2nc3c(c(=O)n(C)c(=O)n3C)n2C)C1 (stereo not drawn),11.1%
21,Cc1cccc(N2CCN(CC(O)COCc3cccs3)CC2)c1C (stereo not drawn),-63.9%
